Several values for one entry are separate records, joined by “and”; a condition that tells them apart may be missing. Equal entries are not always repeated. More than one record can exist for a structure, and the calls need not agree. Activity calls are given as the source filed them. The calls were made as follows: active = hit-call score of the fitted dose curve at least 0.9, where 1 is the maximum; inactive = score below 0.9.
read-out: Interferon-gamma inducible Protein 10 (IP10), CXCL10 (gene 3627); test: BSK_KF3CT_IP10: BioMAP Diversity Plus: KF3CT Assay for Interferon-gamma inducible Protein 10 (IP10) Biomarker Activity (AID 2283068); settings: primary human keratinocytes with fibroblasts; actives raise or lower the signal
Description: BSK_KF3CT is a cell-based, multiplexed-readout assay that uses keratinocytes and foreskin fibroblasts, a human skin primary cell co-culture, with measurements taken at 24 hours after chemical dosing in a 96-well plate.BSK_KF3CT_IP10 is an assay component measured in the BSK_KF3CT assay. It measures IP-10 antibody related to regulation of gene expression using ELISA technology.Data from the assay component BSK_KF3CT_IP10 was analyzed into 1 assay endpoint. This assay endpoint, BSK_KF3CT_IP10, was analyzed with bidirectional fitting relative to DMSO as the negative control and baseline of activity. Using a type of binding reporter, gain or loss-of-signal activity can be used to understand changes in the signaling as they relate to the gene CXCL10. Furthermore, this assay endpoint can be referred to as a primary readout, because this assay has produced multiple assay endpoints where this one serves a signaling function. To generalize the intended target to other relatable targets, this assay endpoint is annotated to the cytokine intended target family, where the subfamily is chemotactic factor.
The levels of cell surface (or secreted, indicated by the prefix "s") biomarker endpoints were measured by ELISA. Overt cytotoxicity to cells in confluent adherent cultures (all systems other than the BT system) was assessed by measuring total protein levels using sulforhodamine B (SRB) staining in parallel cultures at the time of biomarker measurements, indicated as SRB endpoints. For proliferation assays for adherent cell types, individual cell types are cultured at sub-confluence and relative cell numbers quantified by SRB staining at time points optimized for each system (48 h: 3C and CASM3C systems; 72 h: BT and HDF3CGF systems; 96 h: SAg system). SRB was performed by staining cells with 0.1% SRB after fixation with 10% TCA and reading wells at 560 nm.Viability and proliferation of PBMC (T cells) was quantified by Alamar Blue reduction for the SAg and BT systems. For PBMC viability (referred to as PBMC Cytotoxicity within the assay endpoint names), cells were plated (75,000/well in a 96-well plate) and then chemical samples added for 1 h before addition of activators, SEB and TSST-1 (20 ng/mL final concentration each). Cells were incubated for 90 h. Then, Alamar Blue (20 uL/well) (Invitrogen, Cat DAL1100) was added for 6 h, and the plates were read with a fluorescence microplate reader at 546/580 nm (excitation/emission). For PBMC proliferation, cells were plated and activated as above but incubated for only 16 h prior to addition of Alamar Blue. Plates were read after 6 h.

Row | Structure (SMILES) | outcome | AC50
1 | O=C(O)C(F)(F)C(F)(F)C(F)(F)OC(F)(C(F)(F)F)C(F)(F)F | inactive | –
2 | OCC(F)(F)C(F)(F)C(F)(F)C(F)(F)C(F)(F)C(F)(F)C(F)(F)C(F)(F)CO | inactive | 35.2 µM (active)
3 | CC1=CC2C3C=CC(C3)C2C1C (stereo not given) | inactive | –
4 | O=C1c2c(O)ccc(Nc3ccc(CCO)cc3)c2C(=O)c2c([N+](=O)[O-])ccc(O)c21 | – | 27 µM (active)
5 | O=C(O)C(F)(F)C(F)(F)C(F)(F)OC(F)(F)F | inactive | –
6 | O=C(c1ccccc1)c1ccc(O)cc1O | inactive | –
7 | NC(O)(C(F)(F)F)C(F)(F)F | inactive | –
8 | Cc1ccc(S(=O)(=O)C(I)I)cc1 | – | 7.09 µM (active)
9 | O=S(=O)(Cl)C(F)(F)C(F)(F)C(F)(F)C(F)(F)C(F)(F)C(F)(F)C(F)(F)C(F)(F)F | – | 34.8 µM (active) and 32.5 µM (active)
10 | NCC(F)(F)C(F)(F)C(F)(F)C(F)(F)C(F)(F)C(F)(F)F | inactive | –
11 | CCOC(=O)CC(=O)C(F)(F)C(F)(F)F | inactive | –
12 | CCN(CC)c1ccc(N=Nc2ccccc2)cc1 | inactive | –
13 | O=C(O)C(F)(F)OC(F)(F)C(F)(F)OC(F)(F)C(F)(F)OC(F)(F)F | inactive | –
14 | NC(=O)C(F)(F)C(F)(F)C(F)(F)C(F)(F)C(N)=O | inactive | –
15 | Cc1cnccn1 | inactive | –
16 | OCCCCC(F)(F)C(F)(F)C(F)(F)C(F)(F)F | inactive | –
17 | Cc1ccc(O)c(-n2nc3ccccc3n2)c1 | inactive | –
18 | NC(=O)C(F)(F)C(F)(F)C(F)(F)F | inactive | –
19 | CCN(CC)c1ccc(C=O)c(O)c1 | inactive | –
20 | O=S(=O)(O)CCC(F)(F)C(F)(F)C(F)(F)C(F)(F)C(F)(F)C(F)(F)C(F)(F)C(F)(F)F | inactive | –

Row | Structure (SMILES) | outcome | AC50
21 | O=C(O)C(F)(F)C(F)(F)C(F)(F)C(=O)O | inactive | –
22 | COC(F)(C(F)F)C(F)(F)F (stereo not given) | inactive | –
23 | CNS(=O)(=O)C(F)(F)C(F)(F)C(F)(F)C(F)(F)C(F)(F)C(F)(F)C(F)(F)C(F)(F)F | inactive | –
24 | OC(O)C(F)(F)C(F)(F)F | inactive | –
25 | C=C(C)C(=O)OCC(F)(F)C(F)(F)C(F)(F)C(F)F | inactive | –
26 | NCC(F)(F)C(F)(F)C(F)(F)C(F)(F)C(F)(F)C(F)(F)C(F)(F)C(F)(F)F | inactive | –
27 | OCC(F)(F)C(F)(F)C(F)(F)CO | inactive | –
28 | CN(C(=O)C(F)(F)C(F)(F)C(F)(F)F)[Si](C)(C)C | inactive | –
29 | CCOC(C=C(C)CCC=C(C)C)OCC | – | 34.5 µM (active)
30 | CO[Si](C)(CCC(F)(F)C(F)(F)C(F)(F)C(F)(F)C(F)(F)C(F)(F)F)OC | inactive | –
31 | O=C1C=CC(=O)N1c1ccc(Cc2ccc(N3C(=O)C=CC3=O)cc2)cc1 | – | 6.7 µM (active)
32 | Brc1nc2ccccc2s1 | inactive | –
33 | O=C(Cl)C(F)(F)C(F)(F)C(F)(F)C(F)(F)C(F)(F)C(F)(F)F | inactive | –
34 | CCN(CCO)S(=O)(=O)C(F)(F)C(F)(F)C(F)(F)C(F)(F)C(F)(F)C(F)(F)C(F)(F)C(F)(F)F | – | 33.7 µM (active) and 30 µM (active)
35 | FC(F)(F)C(F)(F)C(F)(F)C(F)(F)C(F)(F)C(F)(F)C(F)(F)CCI | inactive | –
36 | Cc1cc(O)c(C(C)(C)C)cc1C(C)(C)C | – | 3.63 µM (active)
37 | C=CC(=O)OCCC(F)(F)C(F)(F)C(F)(F)C(F)(F)F | inactive | –
38 | NC(=O)C(F)(F)C(F)(F)C(F)(F)C(F)F | inactive | –
39 | O=C(O)CCC(F)(F)C(F)(F)C(F)(F)C(F)(F)C(F)(F)C(F)(F)C(F)(F)F | inactive | –
